The panel holds about 79,000 compounds, 15% with a hit somewhere; the sample as a whole holds those more often. The source made the active and inactive calls. Cut-off read from the data, not from the text of the source: active = growth inhibition above about 70%; inactive = the rest.
How the values were obtained:
[1] = NCI Yeast Anticancer Drug Screen. Data for the rad52 strain (AID 147);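 note: 0% = growth of vehicle-treated control cultures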; conditions: S. cerevisiae rad52 mutant growth inhibition, hits give high values
Summary of the method: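 Screen used a yeast mutant impaired in DNA repair. After compound exposure, growth was measured. Values reflect inhibition compared with vehicle-treated cells.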

[2] = NCI Yeast Anticancer Drug Screen. Data for the wt1 strain (AID 149);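 note: 0% = growth of vehicle-treated wt1 cultures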; conditions: S. cerevisiae wt1 strain (SPY 50644) growth inhibition, hits give high values
Summary of the method: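 The wt1 strain was treated with compounds, and growth was compared with vehicle-treated cultures to give inhibition.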

[3] = NCI Yeast Anticancer Drug Screen. Data for the rad50EPP+ strain (AID 151);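 note: 0% = growth of vehicle-treated control cultures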; conditions: S. cerevisiae rad50 mutant strain, hits give high values
Summary of the method: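 Exposing the rad50EPP+ strain to each compound, growth was compared with vehicle-only cultures to give inhibition.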

[4] = NCI Yeast Anticancer Drug Screen. Data for the rad50 strain (AID 155);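 note: 0% = growth of vehicle-only cultures of the same strain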; conditions: S. cerevisiae rad50 strain growth inhibition, hits give high values
Summary of the method: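 Cells are treated with compound, grown, and their growth is then scored against vehicle-only cultures of the same repair-deficient yeast strain.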

[5] = NCI Yeast Anticancer Drug Screen. Data for the mec2-1 strain (AID 157); conditions: S. cerevisiae mec2-1 strain, hits give high values
Summary of the method: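 Readout is yeast growth inhibition, normalised to vehicle-treated controls, in the mec2-1 strain exposed to compound.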

[6] = NCI Yeast Anticancer Drug Screen. Data for the rad14 strain (AID 159);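 note: 0% = growth of vehicle-treated control cultures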; conditions: S. cerevisiae rad14 strain growth inhibition, hits give high values
Summary of the method: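 Readout: yeast growth inhibition, referenced to vehicle-only cultures. Strain bears a defined alteration in DNA damage repair.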

[7] = NCI Yeast Anticancer Drug Screen. Data for the sgs1 mgt1 strain (AID 161);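 note: 0% = growth of cultures given vehicle only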; conditions: S. cerevisiae sgs1 mgt1 strain, hits give high values
Summary of the method: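 Percent growth inhibition was derived by comparing compound-exposed mutant yeast with vehicle-exposed cultures. The strain carries alterations in DNA damage repair.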

[8] = NCI Yeast Anticancer Drug Screen. Data for the CLN2oe strain (AID 163);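 note: 0% = growth of vehicle-only control cultures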; conditions: S. cerevisiae CLN2oe strain, hits give high values
Summary of the method: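 Values reflect how much compound exposure reduced yeast growth, referenced to vehicle-exposed cells. Assay organism is a strain with a defined genetic change affecting cell-cycle control.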

[9] = NCI Yeast Anticancer Drug Screen. Data for the cln2 rad14 strain (AID 165);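 note: 0% = growth equal to vehicle treated cultures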; conditions: S. cerevisiae cln2 rad14 strain, hits give high values
Summary of the method: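 Relative to vehicle controls, growth inhibition of compound-treated cln2 rad14 yeast was recorded.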

[10] = NCI Yeast Anticancer Drug Screen. Data for the bub3 strain (AID 167); conditions: S. cerevisiae bub3 mutant strain, hits give high values
Summary of the method: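 Part of a panel of yeast mutants defective in DNA damage repair or cell cycle regulation. Each strain is grown with compound, and inhibition is calculated relative to solvent-treated cultures.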

[11] = NCI Yeast Anticancer Drug Screen. Data for the wt2 strain (AID 169);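 note: 0% = growth of vehicle-treated yeast cultures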; conditions: S. cerevisiae wt2 strain growth inhibition, hits give high values
Summary of the method: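 Values express reduction in yeast growth under compound treatment, referenced to vehicle-treated cells.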

[12] = NCI Yeast Anticancer Drug Screen. Data for the mlh1 strain (AID 171);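 note: 0% = growth of vehicle-treated control cultures of the same strain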; conditions: S. cerevisiae mlh1 strain growth inhibition, hits give high values
Summary of the method: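 Steps: expose the defined-mutant yeast strain to compound; expose a parallel culture to vehicle; measure growth; express compound effect as inhibition relative to the vehicle culture.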

[13] = NCI Yeast Anticancer Drug Screen. Data for the sgs1 strain (AID 173);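 note: 0% = growth of vehicle-only control cultures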; conditions: S. cerevisiae sgs1 mutant, hits give high values
Summary of the method: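 Treat defined-mutant yeast with compound; measure growth; calculate inhibition relative to vehicle-treated cells.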

[14] = NCI Yeast Anticancer Drug Screen. Data for the mlh1 rad18 strain (AID 175); conditions: S. cerevisiae mlh1 rad18 strain growth inhibition, hits give high values
Summary of the method: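 Test agents were incubated with a yeast strain of defined genotype (DNA damage repair defect). Inhibition of growth was derived by comparison with vehicle-exposed cultures.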

[15] = NCI Yeast Anticancer Drug Screen. Data for the rad18 strain (AID 177); conditions: S. cerevisiae rad18 mutant growth inhibition, hits give high values
Summary of the method: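 A genetically defined yeast mutant impaired in DNA damage repair was treated with test compounds, then its growth was measured against cultures receiving vehicle alone.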

[16] = at 5.0 µM (retest, dose inferred, filed as 0.5)
[17] = at 50.0 µM (retest, dose inferred, filed as 5.0)

Measured: growth inhibition

CCCCC(CC)C(=O)Oc1ccc(C(=O)c2ccccc2)c(O)c1 (stereo unspecified)
active: [1]; at 100.0 µM 98% | [2]; at 100.0 µM 98% | [3]; at 100.0 µM 88% | [4]; [17] 76% | [4]; at 50.0 µM 74.9% | [4]; at 100.0 µM 96% | [5]; [17] 79% | [5]; at 50.0 µM 75.2% | [5]; at 100.0 µM 98% | [6]; at 100.0 µM 97% | [7]; [17] 91% | [7]; at 50.0 µM 82% | [8]; at 100.0 µM 97% | [9]; [17] 88% | [10]; [17] 89% | [10]; at 50.0 µM 73% | [10]; at 100.0 µM 98% | [11]; at 100.0 µM 97% | [12]; at 100.0 µM 97% | [13]; at 100.0 µM 97% | [14]; [17] 77% | [15]; at 100.0 µM 97%
inactive: [1]; at 1.2 µM 4% | [1]; at 3.7 µM 3% | [1]; at 11.0 µM 6% | [1]; at 33.0 µM 61% | [2]; at 1.2 µM -13% | [2]; at 3.7 µM -17% | [2]; at 11.0 µM -15% | [2]; at 33.0 µM 37% | [3]; at 1.2 µM 8% | [3]; at 3.7 µM 13% | [3]; at 11.0 µM 20% | [3]; at 33.0 µM 54% | [4]; at 1.2 µM 7% | [4]; at 3.7 µM 4% | [4]; [16] 50% | [4]; at 11.0 µM 15% | [4]; at 33.0 µM 56% | [5]; at 1.2 µM 10% | [5]; at 3.7 µM 15% | [5]; [16] 53% | [5]; at 11.0 µM 19% | [5]; at 33.0 µM 61% | [6]; at 1.2 µM -5% | [6]; at 3.7 µM -6% | [6]; at 11.0 µM -8% | [6]; at 33.0 µM 29% | [7]; [16] -32% | [8]; at 1.2 µM 0% | [8]; at 3.7 µM 17% | [8]; at 11.0 µM 19% | [8]; at 33.0 µM 50% | [9]; [16] 48% | [9]; at 50.0 µM 65% | [10]; at 1.2 µM 21% | [10]; at 3.7 µM 27% | [10]; [16] -1% | [10]; at 11.0 µM 32% | [10]; at 33.0 µM 69% | [11]; at 1.2 µM -18% | [11]; at 3.7 µM -7% | [11]; at 11.0 µM -4% | [11]; at 33.0 µM 37% | [12]; at 1.2 µM -9% | [12]; at 3.7 µM -10% | [12]; at 11.0 µM 3% | [12]; at 33.0 µM 55% | [13]; at 1.2 µM 10% | [13]; at 3.7 µM 9% | [13]; at 11.0 µM 20% | [13]; at 33.0 µM 63% | [14]; [16] 38% | [14]; at 50.0 µM 69.3% | [15]; at 1.2 µM -4% | [15]; at 3.7 µM 0% | [15]; at 11.0 µM 17% | [15]; at 33.0 µM 53%

CC(C)(C)c1ccc(O)c(C(c2ccc([N+](=O)[O-])cc2)c2cc(C(C)(C)C)ccc2O)c1
inactive: [1]; at 1.2 µM 29% | [1]; at 3.7 µM 24% | [1]; at 11.0 µM 57% | [2]; at 1.2 µM -2% | [2]; at 3.7 µM -4% | [2]; at 11.0 µM 42% | [3]; at 1.2 µM 7% | [3]; at 3.7 µM -8% | [3]; at 11.0 µM -24% | [3]; at 33.0 µM -14% | [3]; at 100.0 µM -10% | [4]; at 1.2 µM 19% | [4]; at 3.7 µM 14% | [4]; [16] 21% | [4]; at 11.0 µM 61% | [5]; at 1.2 µM -1% | [5]; at 3.7 µM 14% | [5]; [16] 7% | [5]; at 11.0 µM 57% | [6]; at 1.2 µM -9% | [6]; at 3.7 µM -24% | [6]; at 11.0 µM 14% | [7]; [16] 29% | [7]; at 50.0 µM 29.1% | [8]; at 1.2 µM 2% | [8]; at 3.7 µM 19% | [8]; at 11.0 µM 38% | [9]; [16] 43% | [10]; at 1.2 µM 9% | [10]; at 3.7 µM 16% | [10]; [16] 33% | [10]; at 11.0 µM 53% | [11]; at 1.2 µM -16% | [11]; at 3.7 µM -19% | [11]; at 11.0 µM 46% | [12]; at 1.2 µM 12% | [12]; at 3.7 µM 6% | [12]; at 11.0 µM 29% | [13]; at 1.2 µM 22% | [13]; at 3.7 µM 13% | [13]; at 11.0 µM 40% | [14]; [16] 36% | [15]; at 1.2 µM 21% | [15]; at 3.7 µM 41% | [15]; at 11.0 µM 57%
active: [1]; at 33.0 µM 79% | [1]; at 100.0 µM 84% | [2]; at 33.0 µM 81% | [2]; at 100.0 µM 90% | [4]; at 33.0 µM 85% | [4]; [17] 88% | [4]; at 50.0 µM 84.3% | [4]; at 100.0 µM 92% | [5]; at 33.0 µM 85% | [5]; [17] 94% | [5]; at 50.0 µM 89% | [5]; at 100.0 µM 92% | [6]; at 33.0 µM 71% | [6]; at 100.0 µM 90% | [7]; [17] 93% | [8]; at 33.0 µM 80% | [8]; at 100.0 µM 91% | [9]; [17] 93% | [9]; at 50.0 µM 82.8% | [10]; at 33.0 µM 88% | [10]; [17] 94% | [10]; at 50.0 µM 84.2% | [10]; at 100.0 µM 92% | [11]; at 33.0 µM 81% | [11]; at 100.0 µM 83% | [12]; at 33.0 µM 90% | [12]; at 100.0 µM 93% | [13]; at 33.0 µM 82% | [13]; at 100.0 µM 93% | [14]; [17] 93% | [14]; at 50.0 µM 80.2% | [15]; at 33.0 µM 70% | [15]; at 100.0 µM 88%
